In PubChem BioAssay AID1159580 (chemical genetic matrix, 2015):
Values joined by “and” are separate entries in the source; they are usually repeats but may differ in a detail not shown here. Equal entries are not always repeated. The campaign covered roughly 5,500 compounds. About 2,000 (36%) were called active. Roughly 18% stayed inconclusive and do not appear here. No stated cut-off is given here; in the data, active means normalized growth mostly below about 0.91 (no sharp cut-off); inconclusive means no clear call, values can overlap the other calls; inactive means mostly above about 0.92. The list shows a part of the results.

Test: chemical genetic growth profiling, strain panel (AID 1159580);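 further: tested at 20 µM; growth read once vehicle control cultures reached saturation at 30 °C; 1 = growth at the plate median or of vehicle wells; lower values mean less growth of the strain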
Conditions: S. cerevisiae deletion strains, growth OD

Measured: normalized growth

CC(C)=CC1C(C(=O)OCc2cccc(Oc3ccccc3)c2)C1(C)C (configuration not stated)
inactive: locus YAL021C, strain ccr4, active compounds read low 1.01 | locus YAL026C, strain drs2, active compounds read low 1.02 | locus YAL030W, strain snc1, active compounds read low 1.01 | locus YBL061C, strain skt5, active compounds read low 1.01 | locus YBR009C, strain hhf1, active compounds read low 1.01 | locus YBR021W, strain FUR4, active compounds read low 0.998 | locus YBR023C, strain chs3, active compounds read low 1.01 | locus YBR171W, strain sec66, active compounds read low 1.02 | locus YBR229C, strain ROT2, active compounds read low 0.947 | locus YBR231C, strain swc5, active compounds read low 0.994 | locus YBR279W, strain paf1, active compounds read low 1 | locus YCL011C, strain gbp2, active compounds read low 1.01 | locus YCL016C, strain dcc1, active compounds read low 1.01 | locus YCL029C, strain bik1, active compounds read low 0.972 | locus YCL069W, strain vba3, active compounds read low 1.01 | locus YCR088W, strain abp1, active compounds read low 1.01 | locus YDL005C, strain med2, active compounds read low 1.01 | locus YDL035C, strain GPR1, active compounds read low 0.965 | locus YDL040C, strain nat1, active compounds read low 1 | locus YDL074C, strain BRE1, active compounds read low 1.01 | locus YDL101C, strain DUN1, active compounds read low 0.997 | locus YDL185W, strain tfp1, active compounds read low 0.968 | locus YDL192W, strain arf1, active compounds read low 0.987 | locus YDR001C, strain nth1, active compounds read low 1.01 | locus YDR069C, strain doa4, active compounds read low 0.99 | locus YDR101C, strain arx1, active compounds read low 0.967 | locus YDR137W, strain rgp1, active compounds read low 0.993 | locus YDR150W, strain NUM1, active compounds read low 0.993 | locus YDR159W, strain sac3, active compounds read low 1.02 | locus YDR162C, strain NBP2, active compounds read low 0.964 | locus YDR195W, strain ref2 0.98 | locus YDR297W, strain sur2, active compounds read low 1 | locus YDR318W, strain mcm21, active compounds read low 0.986 | locus YDR334W, strain swr1, active compounds read low 1.01 | locus YDR335W, strain msn5, active compounds read low 1.02 | locus YDR388W, active compounds read low 0.983 | locus YDR392W, strain spt3, active compounds read low 1.02 | locus YDR502C, strain sam2, active compounds read low 0.992 | locus YEL003W, strain gim4, active compounds read low 1.01 | locus YEL037C, strain rad23, active compounds read low 1.01 | locus YEL061C, strain CIN8 (second series), active compounds read low 1.01 | locus YEL061C, strain CIN8, active compounds read low 0.995 | locus YER015W, strain faa2, active compounds read low 1.01 | locus YER016W, strain bim1, active compounds read low 1.01 | locus YER110C, active compounds read low 0.978 | locus YER111C, strain swi4, active compounds read low 1.01 | locus YER155C, strain BEM2 (second series), active compounds read low 1.02 | locus YER155C, strain BEM2, active compounds read low 0.998 | locus YER167W, strain BCK2, active compounds read low 0.99 | locus YFR010W, strain ubp6, active compounds read low 0.997 | locus YGL078C, strain dbp3, active compounds read low 0.987 | locus YGL086W, strain mad1, active compounds read low 0.996 | locus YGL167C, strain pmr1, active compounds read low 1.02 | locus YGL173C, strain kem1, active compounds read low 1 | locus YGL227W, strain vid30, active compounds read low 1.01 | locus YGL240W, strain doc1, active compounds read low 1.03 | locus YGL248W, strain PDE1, active compounds read low 1.01 | locus YGL253W, strain hxk2, active compounds read low 1.01 | locus YGR078C, strain PAC10, active compounds read low 1.01 | locus YGR135W, strain pre9, active compounds read low 0.982 | locus YGR229C, strain SMI1, active compounds read low 0.99 | locus YGR252W, strain gcn5, active compounds read low 0.991 | locus YHR013C, strain ard1, active compounds read low 1.01 | locus YHR027C, strain rpn1, active compounds read low 1.01 | locus YHR030C, strain SLT2, active compounds read low 0.987 and 0.975 | locus YHR079C, strain IRE1 (second series), active compounds read low 0.99 | locus YHR079C, strain IRE1, active compounds read low 0.979 | locus YHR094C, strain hxt1, active compounds read low 0.988 | locus YHR129C, strain ARP1, active compounds read low 0.991 | locus YHR142W, strain chs7, active compounds read low 1 | locus YHR200W, strain rpn10, active compounds read low 0.976 | locus YIL066C, strain RNR3, active compounds read low 0.96 | locus YIL073C, strain SPO22, active compounds read low 1 | locus YIL125W, strain kgd1, active compounds read low 0.976 | locus YIR030C, strain dcg1, active compounds read low 0.982 | locus YJL092W, strain hpr5, active compounds read low 1.01 | locus YJL095W, strain BCK1 (second series), active compounds read low 1 | locus YJL095W, strain BCK1, active compounds read low 1.06 and 0.979 | locus YJL115W, strain asf1, active compounds read low 1.02 | locus YJL129C, strain trk1, active compounds read low 1.03 | locus YJL134W, strain LCB3, active compounds read low 0.987 | locus YJL154C, strain vps35, active compounds read low 1.01 | locus YJL164C, strain tpk1, active compounds read low 1.01 | locus YJL166W, strain qcr8, active compounds read low 1 | locus YJL168C, strain set2, active compounds read low 0.994 | locus YJL187C, strain SWE1 (second series), active compounds read low 1.04 | locus YJR043C, strain POL32, active compounds read low 0.971 | locus YJR066W, strain TOR1, active compounds read low 0.896 | locus YKL009W, strain mrt4, active compounds read low 0.977 | locus YKL068W, active compounds read low 0.987 | locus YKL085W, strain MDH1 (second series), active compounds read low 1 | locus YKL085W, strain MDH1, active compounds read low 1 | locus YKL160W, strain elf1, active compounds read low 1.02 | locus YKL190W, strain CNB1, active compounds read low 0.997 | locus YKR001C, strain vps1, active compounds read low 0.992 | locus YKR026C, strain gcn3, active compounds read low 1.01 | locus YKR091W, strain srl3, active compounds read low 1.01 | locus YLL001W, strain dnm1, active compounds read low 1.02 | locus YLL026W, active compounds read low 1.01 | locus YLL041C, strain sdh2, active compounds read low 1.02 | locus YLR027C, strain aat2, active compounds read low 1.01 | locus YLR039C, strain RIC1, active compounds read low 0.972 | locus YLR058C, strain SHM2, active compounds read low 0.993 | locus YLR102C, strain apc9, active compounds read low 0.991 | locus YLR113W, strain HOG1, active compounds read low 0.998 | locus YLR221C, strain rsa3, active compounds read low 1.01 | locus YLR258W, strain gsy2, active compounds read low 1.01 | locus YLR262C, strain YPT6 (second series), active compounds read low 1.01 | locus YLR262C, strain YPT6, active compounds read low 0.927 | locus YLR268W, strain sec22, active compounds read low 0.993 | locus YLR320W, strain mms22, active compounds read low 1.01 | locus YLR330W, strain CHS5, active compounds read low 0.984 | locus YLR342W, strain FKS1 (second series), active compounds read low 0.959 | locus YLR342W, strain FKS1, active compounds read low 1.01 | locus YLR357W, strain rsc2, active compounds read low 1.01 | locus YLR370C, strain arc18, active compounds read low 1.03 | locus YLR371W, strain rom2, active compounds read low 0.972 | locus YLR384C, strain iki3, active compounds read low 1.02 | locus YLR418C, strain cdc73, active compounds read low 0.985 | locus YML016C, strain PPZ1, active compounds read low 0.993 | locus YML032C, strain rad52, active compounds read low 0.983 | locus YML120C, strain ndi1, active compounds read low 1.01 | locus YML124C, strain tub3, active compounds read low 0.995 | locus YMR058W, strain fet3, active compounds read low 1.02 | locus YMR078C, strain ctf18, active compounds read low 0.972 | locus YMR125W, strain sto1, active compounds read low 1.02 | locus YMR129W, active compounds read low 1 | locus YMR205C, strain PFK2, active compounds read low 0.993 | locus YMR223W, strain ubp8, active compounds read low 0.983 | locus YMR231W, strain pep5, active compounds read low 1.01 | locus YMR307W, strain GAS1, active compounds read low 1.02 | locus YNL067W, strain RPL9B, active compounds read low 1.04 | locus YNL071W, strain lat1, active compounds read low 1.01 | locus YNL183C, strain NPR1, active compounds read low 0.934 | locus YNL209W, strain ssb2, active compounds read low 0.998 | locus YNL233W, strain BNI4, active compounds read low 1.05 | locus YNL248C, strain rpa49, active compounds read low 0.994 | locus YNL250W, strain rad50, active compounds read low 0.982 | locus YNL271C, strain bni1, active compounds read low 0.971 | locus YNL298W, strain CLA4, active compounds read low 0.986 | locus YNL307C, strain MCK1, active compounds read low 0.983 | locus YNL322C, strain KRE1 (second series), active compounds read low 1.01 | locus YNR049C, strain mso1, active compounds read low 1.01 | locus YNR052C, strain pop2, active compounds read low 0.988 | locus YOL006C, strain TOP1, active compounds read low 1.12 | locus YOL012C, strain htz1 1.31 | locus YOL147C, strain pex11, active compounds read low 0.988 | locus YOR001W, strain rrp6, active compounds read low 0.988 | locus YOR061W, strain CKA2, active compounds read low 0.977 | locus YOR069W, strain VPS5, active compounds read low 0.992 | locus YOR070C, strain gyp1, active compounds read low 1 | locus YOR080W, strain dia2, active compounds read low 1.01 | locus YOR083W, strain WHI5, active compounds read low 1 | locus YOR106W, strain vam3, active compounds read low 0.938 | locus YOR136W, strain idh2, active compounds read low 0.996 | locus YOR144C, strain elg1, active compounds read low 0.971 | locus YOR184W, strain ser1, active compounds read low 0.992 | locus YOR231W, strain MKK1, active compounds read low 0.989 | locus YOR265W, strain rbl2, active compounds read low 0.996 | locus YOR270C, strain vph1, active compounds read low 0.948 | locus YOR290C, strain snf2, active compounds read low 1.02 | locus YOR316C, strain cot1, active compounds read low 0.985 | locus YPL051W, strain arl3, active compounds read low 0.995 | locus YPL078C, strain atp4, active compounds read low 1.02 | locus YPL106C, strain sse1, active compounds read low 1.04 | locus YPL240C, strain hsp82, active compounds read low 1.01 | locus YPL256C, strain CLN2, active compounds read low 0.995 | locus YPR119W, strain clb2, active compounds read low 0.988 | locus YPR141C, strain kar3, active compounds read low 0.982 | locus YPR163C, strain tif3, active compounds read low 0.97 | locus YPR167C, strain met16, active compounds read low 0.983 | strain wtn01, active compounds read low 0.995
